From PubChem
Shown are actives, neighbours in structure and some others; about 5.1% of the full set was active somewhere.
TMEM16A act: TMEM16A chloride channel activators or potentiators, primary screen, cell-based, HTS. AID 623877, 2012. HEK293 TMEM16A/YFP-H148Q/I152L, iodide quench fluorescence; stronger effect = lower value. 0.3% of 340,000 active. B-score at 10 µM;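 active = fluorescence-ratio B-score plate-corrected deviation score at least 3 library SD below zero, with starting fluorescence score within 5 deviations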;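 also: channel opened by trigger with iodide after compound preincubation; score built on the fluorescence ratio of max minus min over baseline; more negative score means more quench and so TMEM16A activation or potentiation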
Target sequence (Q8BHY3 whole entry, looked up): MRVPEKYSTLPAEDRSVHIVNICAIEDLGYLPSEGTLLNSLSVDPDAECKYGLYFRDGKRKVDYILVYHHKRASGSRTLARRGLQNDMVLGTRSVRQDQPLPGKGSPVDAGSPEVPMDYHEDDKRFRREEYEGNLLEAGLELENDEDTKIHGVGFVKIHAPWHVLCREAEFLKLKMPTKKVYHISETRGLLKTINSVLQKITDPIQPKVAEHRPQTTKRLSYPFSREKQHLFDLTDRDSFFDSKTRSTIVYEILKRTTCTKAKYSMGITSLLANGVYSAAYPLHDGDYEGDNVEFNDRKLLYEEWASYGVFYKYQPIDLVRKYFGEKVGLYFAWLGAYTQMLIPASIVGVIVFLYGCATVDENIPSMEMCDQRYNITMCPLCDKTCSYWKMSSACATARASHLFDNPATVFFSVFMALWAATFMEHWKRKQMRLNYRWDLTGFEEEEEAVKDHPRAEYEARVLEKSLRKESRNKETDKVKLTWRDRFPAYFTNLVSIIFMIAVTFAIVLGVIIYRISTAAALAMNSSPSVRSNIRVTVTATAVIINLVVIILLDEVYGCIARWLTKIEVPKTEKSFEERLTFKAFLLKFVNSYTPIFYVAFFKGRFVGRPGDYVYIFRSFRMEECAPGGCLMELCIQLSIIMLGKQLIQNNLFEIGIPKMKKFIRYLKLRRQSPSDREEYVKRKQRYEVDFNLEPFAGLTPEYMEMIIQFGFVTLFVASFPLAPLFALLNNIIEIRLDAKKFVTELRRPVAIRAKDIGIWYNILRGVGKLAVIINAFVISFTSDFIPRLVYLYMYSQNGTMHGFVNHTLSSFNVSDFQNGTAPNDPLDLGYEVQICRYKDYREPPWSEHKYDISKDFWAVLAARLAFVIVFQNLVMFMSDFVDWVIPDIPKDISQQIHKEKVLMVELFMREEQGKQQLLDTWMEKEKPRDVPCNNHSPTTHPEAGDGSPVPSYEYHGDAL
GRIN3A LBD mod: binders of NR3A ligand-binding domain, primary screen, biophysical, differential scanning fluorimetry, uHTS; Glutamate receptor ionotropic, NMDA 3A (GRIN3A) ligand-binding domain; NR3A LBD differential scanning fluorimetry, Tm shift; 0% = protein alone, 100% = glycine-bound protein; Tm shift relative to glycine control, % at 25 µM; 2.5% of 340,000 active; AID 1259313, 2017;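 active = melting temperature shift of at least 10% of the positive control shift, at one fixed dose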
TMEM16A inh: TMEM16A chloride channel inhibitors, primary screen, cell-based, HTS; Anoctamin-1 (Mus musculus), Q8BHY3; HEK293 TMEM16A/YFP iodide influx fluorescence, ionomycin; normalized B-score (activity score, 25-100; higher = stronger inhibition) at 10 µM; 1.2% of 310,000 active;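 active = ratio plate-corrected score three or more library SD toward inhibition, starting fluorescence score within five deviations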;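 also: score derived from kinetic fluorescence span divided by baseline fluorescence per well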
CRFBP-R2 block: antagonists of CRF-BP/CRF-R2 complex, primary screen, cell-based, HEK293, calcium dye fluorescence, uHTS; 0.59% of 350,000 active; inhibition, % at 11.8 µM; CRF-induced calcium fluorescence;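 active = inhibition of the ligand-induced calcium signal above about 50% at the single tested concentration, limit read from the data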
CRFBP-R2 agonist: agonists of CRF-BP/CRF-R2 complex, primary screen, cell-based, HEK293, calcium dye fluorescence, uHTS; 0.46% of 350,000 active; calcium dye fluorescence (FLIPR); percent of saturating CRF peptide response; AID 588473, 2011; activation, % at 13.2 µM;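 active = activation of at least 50%, plus an integration ratio under a set limit after plate pattern correction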
MPTP inh: mitochondrial permeability transition pore inhibitors, primary screen, biochemical, isolated mouse mitochondria, absorbance; inhibition, % at 10 µM; Ca2+ swelling absorbance, 30 min; 1.4% of 360,000 active; AID 602449, 2012;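 active = inhibition of 50% or more, scaled per plate between neutral and stimulator controls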
Rh123 counter: fluorescence retest of MPTP screen hits in isolated mitochondria, single concentration; shares compounds with MPTP inh; membrane potential, Rhodamine 123 fluorescence; inhibition, % at 10 µM; 78% of 5,000 active; in the data active = inhibition above about 22%
MPTP abs DR: mitochondrial permeability transition pore inhibitors, dose response, biochemical, absorbance, uHTS hits; 58% of 780 active; isolated mitochondria swelling; shares compounds with MPTP inh; AID 651561, 2012; IC50, µM; in the data active = IC50 below about 20 µM
MPTP cs DR: fluorescent counter-screen in isolated mitochondria, dose response, counter-screen for MPTP inhibitor project, biochemical, fluorescence, uHTS hits. shares compounds with MPTP inh. AID 651564, 2012. 49% of 780 active. isolated mitochondria counterscreen, fluorescence read-out. IC50, µM; in the data active = IC50 below about 80 µM
Large screens that a line does not name were inactive (follow-up assays come after a bar, where shown).

Cc1ccc(/C=N/Nc2ccnc3cc(Cl)ccc23)c(C)c1	MPTP inh 64.3 | Rh123 counter 91.9
O=c1cc(-c2ccc([N+](=O)[O-])cc2)nc2cc(-c3ccc(F)cc3)[nH]n12	CRFBP-R2 block 75.1, MPTP inh 88.7 | Rh123 counter inactive | MPTP abs DR inactive | MPTP cs DR 27.7
Cc1ccccc1/C=N/Nc1ccnc2cc(Cl)ccc12	MPTP inh 98.9 | Rh123 counter 91.3
CC(NC(=O)c1cc(COc2ccc3ncccc3c2)on1)c1ccc(F)cc1 (stereo unspecified)	MPTP inh 94 | Rh123 counter 86
Cc1ccc(S(=O)(=O)NC(C)(C)CSc2nnc(Nc3ccccc3)s2)cc1	MPTP inh 65 | Rh123 counter 66
O=c1[nH]nc(Cc2ccc(-c3cccc(Cl)c3)o2)c2ccccc12	MPTP inh 84 | Rh123 counter 83
N#C/C(=N/Nc1ccc(OC(F)(F)F)cc1)C(N)=S	GRIN3A LBD mod 16, TMEM16A inh 100, MPTP inh 83 | Rh123 counter 87
O=c1cc(C(F)(F)F)nc(SCc2cccc3ccccc23)[nH]1	TMEM16A inh 25, MPTP inh 78 | Rh123 counter 85
Cc1ccc(CC(=O)Nc2ncc([N+](=O)[O-])s2)cc1	MPTP inh 65.8 | Rh123 counter 89.9
FC(F)(F)c1cccc(NC(=S)Nc2cccc(NC(=S)Nc3cccc(C(F)(F)F)c3)n2)c1	MPTP inh 91 | Rh123 counter 64
O=C(Nc1cc(C(F)(F)F)cc(C(F)(F)F)c1)Nc1cnn(-c2ccc([N+](=O)[O-])cc2)c1C(F)(F)F	TMEM16A inh 100, CRFBP-R2 agonist 58.2, MPTP inh 88.0 | Rh123 counter 63.2
CS(=O)(=O)c1nc(-c2ccc(Br)cc2)cc(-c2ccccc2)c1C#N	none
O=C(NN1C(=O)/C(=C/c2ccc(O)c([N+](=O)[O-])c2)SC1=S)c1ccccc1Cl	none
OC1(c2cccc(C(F)(F)F)c2)CCN(c2ncnc3c2[nH]c2ccc(F)cc23)CC1	MPTP inh 50.4 (no result: TMEM16A inh) | Rh123 counter 87.4
COc1ccc(-c2c[n+](CC(=O)c3ccccc3)c3n2CCCCC3)cc1	none
O=C(CSc1nc2ccccc2o1)Nc1ccccc1	none
Cc1cc(NC2CCCCC2)nc(NCc2ccccc2)n1	TMEM16A inh 100, MPTP inh 85.8 | Rh123 counter 110.9
COc1cc(/C=C(\C#N)c2nc3ccccc3[nH]2)ccc1Oc1ccc([N+](=O)[O-])cn1	MPTP inh 78 | Rh123 counter 55
CCOC(=O)C(NC(=O)C1C(C)N1S(=O)(=O)c1ccc(C)cc1)C(=O)OCC (stereo unspecified)	none
CCC(=O)c1ccc2c(c1)N(CCCN(C)C)c1ccccc1S2	MPTP inh 72 | Rh123 counter inactive
COc1ccc(NC(=O)c2c(Nc3ccccc3)sc(C(=O)c3ccc(F)cc3)c2N)cc1	TMEM16A inh 100, MPTP inh 92 | Rh123 counter 83
CC1=C(C(=O)Nc2ccc([N+](=O)[O-])cc2)C(c2cccc(C(F)(F)F)c2)NC(=S)N1c1ccccc1 (stereo unspecified)	MPTP inh 75 | Rh123 counter 89
Cc1ccc([N+](=O)[O-])cc1NC(=O)c1cccnc1	none
O=C(OCc1cn([C@H]2C[C@H](c3ccc(Cl)cc3)N(Cc3cccs3)C[C@@H]2O)nn1)c1ccccc1	none (no result: TMEM16A act, GRIN3A LBD mod, TMEM16A inh)
CCC1=NN(C(=O)c2cccc(Br)c2)C(O)(c2ccc(Br)cc2)C1 (stereo unspecified)	MPTP inh 83.5 | Rh123 counter 89.5
Cc1cc(C)c(NC(=O)COC(=O)COc2ccc3c(C)cc(=O)oc3c2)c(Cl)c1	none (no result: TMEM16A inh)
COc1ccccc1NS(=O)(=O)c1cccc(NC(=O)c2[nH]c(C)c(C(C)=O)c2C)c1	MPTP inh 66 | Rh123 counter 64
CC(C)(C)OC(=O)NCCCCCc1cn(CC(=O)NCCCCCCCCCCC(=O)N2CCN(C(=O)OC(C)(C)C)CC2)nn1	MPTP inh 94.3 | Rh123 counter inactive | MPTP abs DR 1.99 | MPTP cs DR <2.5
C[C@H]1CN([C@@H](C)CO)C(=O)CCCn2nncc2CO[C@H]1CN(C)S(=O)(=O)c1ccc(-n2cccn2)cc1	none (no result: TMEM16A act, GRIN3A LBD mod, TMEM16A inh)
Cc1ccc(S(=O)(=O)Nc2ccc(C(=O)Nc3cc(C)on3)cc2)cc1	none
COc1ccc(CN2C(=O)C(CC(=O)NC3CC3)CC(C(=O)N3CCOCC3)=C2C)cc1 (stereo unspecified)	none (no result: TMEM16A act, GRIN3A LBD mod, TMEM16A inh, CRFBP-R2 block, CRFBP-R2 agonist)
CC(=O)c1ccc(N2CCN(S(=O)(=O)c3ccc4c(c3)CC(C)N4C(=O)C3CC3)CC2)cc1 (stereo unspecified)	MPTP inh 97 | Rh123 counter 108
O=C(Nc1ccc(Cl)c(Cl)c1)N1CCSC1c1ccco1 (stereo unspecified)	MPTP inh 92 | Rh123 counter 91
Cc1cc(C(F)F)n2nc(C(=O)Nc3cccc(S(=O)(=O)N4CCOCC4)c3)nc2n1	none
CCOC(=O)N1CCN(C(C(=O)NC2CCCC2)c2ccco2)CC1 (stereo unspecified)	none (no result: TMEM16A act, GRIN3A LBD mod, TMEM16A inh, CRFBP-R2 block, CRFBP-R2 agonist)
CCOC(=O)C(=COC(=O)c1ccccc1)NC(=O)Cc1ccccc1	none (no result: TMEM16A inh)
O=C(Nc1nnc(S(=O)(=O)N2CCCCCC2)s1)c1ccc(Br)cc1	MPTP inh 60 | Rh123 counter 29
O=C1c2ccccc2C2=Nc3ccccc3SC(c3cccc(F)c3)C12 (stereo unspecified)	MPTP inh 81 | Rh123 counter 66
COc1ccccc1N(C)S(=O)(=O)c1ccc(C(=O)NCC2CCCCC2)cc1	none (no result: TMEM16A inh)
N#C/C(=C\c1ccc(Sc2ccc(Cl)cc2)o1)c1nc2ccccc2[nH]1	GRIN3A LBD mod 15, MPTP inh 106 | Rh123 counter 69
CC(C)NC(=O)c1ccc2sc([C@H]3C[C@H](O)[C@@H](CO)O3)nc2c1	none (no result: TMEM16A act, GRIN3A LBD mod, TMEM16A inh, CRFBP-R2 block, CRFBP-R2 agonist)
O=C(CSc1nnc2n1CCCN2C(=S)Nc1ccc(Cl)cc1)c1ccccc1	MPTP inh 83.5 | Rh123 counter 88.7
O=c1oc2c(-c3ccc([N+](=O)[O-])cc3)cc(O)cc2s1	MPTP inh 78 | Rh123 counter 55
